The values that follow come from PubChem BioAssay (NCATS).

Inconclusive results are not listed. A number with no mark means an inactive call. Calls of active or inactive are those of the source. Unless noted, the call rests on the fitted dose curve; in most records, active means well fitted curve in the direction sought with a large enough effect; inconclusive means small, poorly fitted or top-dose-only effect, or another doubt; inactive means no such curve, though single readings can be large; an effect the other way counts as inactive or inconclusive.

In test [1] the target is Luciferin 4-monooxygenase (Photinus pyralis) (UniProt P08659). As to the kind of experiment: Biochemical firefly luciferase enzyme assay for NPC (AID 624030). Further: nearly all actives have a fitted effect of over 70% in size. Further: potency means the concentration at half of the fitted maximal effect. The gist of the method: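 Counter-screen for direct inhibition of the luciferase enzyme by approved-drug library compounds, run at 10 nM enzyme in 50 mM Tris acetate (final). Luminescence was read within 5 min of enzyme-buffer addition and normalized to PTC124 versus DMSO (0%).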

Test [2] is described as follows: S16 Schwann cell viability assay (CellTiter-Glo assay) (AID 624031).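 Further: cellular ATP luminescence as a viability measure; plate controls were DMSO-treated cells for no effect and cell-free wells for full effect; nearly all actives have a fitted effect of over 70% in size.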 Summed up:
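Luminescent ATP read-out (CellTiter-Glo) after 24 h compound exposure of native S16 rat Schwann cells at 37 °C. Signals were normalized between cell-free wells and DMSO-treated cells, set as 0% activity.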

Test [3] can be described thus: S16 Schwann cell PMP22 intronic element firefly luciferase assay (AID 624032).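 Further: plate controls were DMSO for no effect and PTC124 positive control mean for full effect; nearly all actives have a fitted effect of over 30% in size.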 Summed up: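 Rat S16 Schwann cells stably carrying a PMP22 intronic element-driven Fluc reporter were seeded overnight, then exposed to compounds for 24 h at 37 °C. Luminescence was normalized to PTC124 (positive control) and DMSO (0% activity).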
Test [4] in a line: S16 Schwann cell PMP22 intronic element beta-lactamase assay (AID 624044; calls by dose curve;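 further: 0% = DMSO and -100% = potassium clavulanate positive control; nearly all actives have a fitted effect of over 15% in size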). The following applies: S16 rat Schwann cells, PMP22 element beta-lactamase FRET, 24 h; ratio activity, negative = inhibition: at 38.3 µM (top of the series) unless noted. Summed up:
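Rat S16 Schwann cells with beta-Lac driven by a PMP22 intronic element, compound-treated 24 h at 37 °C. LiveBLAzer FRET B/G read: 460 nm normalized to potassium clavulanate vs DMSO; 535 nm FRET as viability; concentration-effect curves classified.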

Sequence of Luciferin 4-monooxygenase (Photinus pyralis) (P08659 whole entry, looked up): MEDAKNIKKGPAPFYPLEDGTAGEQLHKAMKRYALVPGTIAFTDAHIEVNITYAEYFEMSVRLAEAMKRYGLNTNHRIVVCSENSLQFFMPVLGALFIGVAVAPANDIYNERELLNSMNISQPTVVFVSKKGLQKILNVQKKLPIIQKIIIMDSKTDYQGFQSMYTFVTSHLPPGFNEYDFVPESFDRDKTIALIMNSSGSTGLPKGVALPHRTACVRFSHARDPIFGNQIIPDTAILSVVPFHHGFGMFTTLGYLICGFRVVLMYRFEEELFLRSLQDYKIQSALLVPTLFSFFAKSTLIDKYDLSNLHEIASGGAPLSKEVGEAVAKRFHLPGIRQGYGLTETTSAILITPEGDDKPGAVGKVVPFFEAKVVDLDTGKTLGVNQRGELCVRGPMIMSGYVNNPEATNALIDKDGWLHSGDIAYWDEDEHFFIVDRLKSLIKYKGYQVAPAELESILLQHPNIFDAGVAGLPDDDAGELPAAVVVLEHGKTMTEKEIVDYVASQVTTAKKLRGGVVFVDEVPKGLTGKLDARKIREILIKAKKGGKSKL

Regarding `COc1ccc(C(=O)c2ccc(C)cc2)c(O)c1`, the Potency in test [1] is 14.4 µM (active). The Potency result in test [2] and in test [3] was “inactive” each time. Besides, the ratio activity, negative = inhibition in test [4] was 6.33%.
`CC/C=C\C/C=C\C/C=C\C/C=C\C/C=C\CCCC(=O)O`: the Potency result in test [1], in test [2] and in test [3] was “inactive” each time. In addition, the ratio activity, negative = inhibition in test [4] was 1.33%.
Take `Cc1cc2nc3c(=O)[nH]c(=O)nc-3n(C[C@H](O)[C@H](O)[C@H](O)COP(=O)(O)OP(=O)(O)OC[C@H]3O[C@@H](n4cnc5c(N)ncnc54)[C@H](O)[C@@H]3O)c2cc1C`: the Potency result in test [1], in test [2] and in test [3] was “inactive” in each case. Moreover, the ratio activity, negative = inhibition in test [4] was -42.7%.
For the molecule `C[N+]1(C)[C@@H]2CC(OC(=O)C(O)(c3cccs3)c3cccs3)C[C@H]1[C@@H]1O[C@@H]12` (some centres not stated), the Potency result in test [2] and in test [3] was “inactive” each time. Moreover, the ratio activity, negative = inhibition in test [4] is -1.55%.
With `CCSc1ccc2c(c1)N(CCCN1CCN(C)CC1)c1ccccc1S2`, the Potency entry in test [1], in test [2] and in test [3] was “inactive” throughout. Besides, the ratio activity, negative = inhibition in test [4] was 0.419% [at 17.1 µM].
Turning to `O=C(O)Cc1nn(Cc2ccc(Br)cc2F)c(=O)c2ccccc12`, the Potency entry in test [1], in test [2] and in test [3] was “inactive” in each case. The ratio activity, negative = inhibition in test [4] was 3.04%.
Regarding `CCCc1nc(C(C)(C)O)c(C(=O)OCc2oc(=O)oc2C)n1Cc1ccc(-c2ccccc2-c2nn[nH]n2)cc1`, the Potency result in test [1], in test [2] and in test [3] was “inactive” each time. The ratio activity, negative = inhibition in test [4] is 0.293%.
For `C=CCOc1ccc(CC(=O)O)cc1Cl`, the Potency result in test [1], in test [2] and in test [3] was “inactive” throughout. In test [4], the ratio activity, negative = inhibition is -6.65%.
Take `Cc1ncc(C[n+]2csc(CCOP(=O)(O)OP(=O)(O)O)c2C)c(N)n1`: the Potency entry in test [2] and in test [3] was “inactive” in each case. The ratio activity, negative = inhibition in test [4] was -0.395%.
As to `C#C[C@]1(O)CC[C@@H]2[C@H]3CCC4=CC(=O)CC[C@H]4[C@H]3C(=C)C[C@@]21CC`, the Potency entry in test [1] and in test [2] was “inactive” in each case. Also, the ratio activity, negative = inhibition in test [4] is -9.17% (active).
